The text below walks through data of PubChem BioAssay (NCATS).

Results filed as inconclusive are left out. A number with no mark means an inactive call. Active and inactive are the calls of the source. The call rests on the fitted dose curve; in most records, active means well fitted curve in the direction sought with a large enough effect; inconclusive means small, poorly fitted or top-dose-only effect, or another doubt; inactive means no such curve, though single readings can be large; an effect the other way counts as inactive or inconclusive.

Test [1] can be described thus: qHTS of pediatric cancer cell lines to identify multiple opportunities for drug repurposing: Primary screen for SJ-GBM2 cells (AID 1347091).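 Further: plate controls were DMSO neutral control for no effect and bortezomib for full effect.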 A digest of the protocol: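 Eight- or eleven-point concentration series, 48 h treatment at 37 degrees C in growth media; readout CellTiter-Glo luminescence. Potency and efficacy were taken from the concentration-response curves.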

A short description of test [2]: qHTS of pediatric cancer cell lines to identify multiple opportunities for drug repurposing: Primary screen for SK-N-MC cells (AID 1347093). Further: potency means the concentration at half of the fitted maximal effect. The procedure, abridged:
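Metabolically active cells were quantified by ATP-dependent luminescence (CellTiter-Glo, 15 min at room temperature) following 48 h treatment. Cells had been plated at 500-1,000 per well and settled for 5 h beforehand.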
In general terms: qHTS replaces the single test concentration by a dilution series.

The nature of test [3]: qHTS of pediatric cancer cell lines to identify multiple opportunities for drug repurposing: Primary screen for U-2 OS cells (AID 1347096).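 Further: plate controls were DMSO wells for no effect and bortezomib positive control wells for full effect; nearly all actives have a fitted effect of over 50% in size.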 The procedure, abridged:
(§1)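 Cells (500-1,000/well) in growth media were settled 5 h at 37 degrees C, then given compounds for 48 h. Viability was read as CellTiter-Glo luminescence. Primary runs used MIPE at 11 points (0.78 nM-46 µM) and NPC at 8 points (0.59 nM-46 µM); follow-ups used 11 points.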

Test [4] can be described thus: qHTS of pediatric cancer cell lines to identify multiple opportunities for drug repurposing: Primary screen for LAN-5 cells (AID 1347100). Further: potency means the concentration at half of the fitted maximal effect.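 On activity change, negative = cytotoxic: plate controls were DMSO neutral control for no effect and bortezomib positive control for full effect.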 A digest of the protocol:
as §1

The nature of test [5]: qHTS of pediatric cancer cell lines to identify multiple opportunities for drug repurposing: Primary screen for OHS-50 cells (AID 1347103). Further: nearly all actives have a fitted effect of over 40% in size. Further: potency means the concentration at half of the fitted maximal effect.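 On activity change, negative = cytotoxic: plate controls were DMSO neutral control for no effect and bortezomib positive control for full effect.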 The procedure, abridged:
(§2)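 Cells (500-1,000/well) rested 5 h, then received compounds for 48 h; metabolically active cells were measured by CellTiter-Glo luminescence. Final concentrations spanned up to 46 µM (MIPE, 11-point) or 0.59 nM-46 µM (NPC, 8-point) in primary screens, 11-point in follow-ups.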

The nature of test [6]: qHTS of pediatric cancer cell lines to identify multiple opportunities for drug repurposing: Primary screen for control Hh wild type fibroblast cells (AID 1347106).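 Further: series mostly up to about 46 µM; on the % scale 0 is the no-effect control and ±100 the full control effect; a drop in luminescence marks cytotoxicity and a rise apparent proliferation; nearly all actives have a fitted effect of over 55% in size.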 A digest of the protocol: as §1
Test [7] is described as follows: qHTS of pediatric cancer cell lines to identify multiple opportunities for drug repurposing: Primary screen for Rh30 cells (AID 1347107). Further: series mostly up to about 46 µM; on the % scale 0 is the no-effect control and ±100 the full control effect; nearly all actives have a fitted effect of over 75% in size. The procedure, abridged: as §1
Test [8] is described as follows: qHTS of pediatric cancer cell lines to identify multiple opportunities for drug repurposing: Primary screen for A673 cells (AID 1347092). Further: nearly all actives have a fitted effect of over 45% in size. Further: potency means the concentration at half of the fitted maximal effect. On activity change, negative = cytotoxic: on the % scale 0 is the no-effect control and ±100 the full control effect. The procedure, abridged: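 Luminescence from CellTiter-Glo, taken after 15 min at room temperature, served as the proxy for metabolically active cells following 48 h treatment. Both potency and efficacy were taken from curves fitted to the titration data.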

Test [9] can be described thus: qHTS of pediatric cancer cell lines to identify multiple opportunities for drug repurposing: Primary screen for BT-37 cells (AID 1347094).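 Further: series mostly up to about 57 µM; plate controls were DMSO for no effect and bortezomib for full effect.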 The procedure, abridged:
(§3)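 Quantitative HTS format: each compound titrated (MIPE 11 points from 0.78 nM, NPC 8 points from 0.59 nM) onto cells plated 5 hours earlier. After 48 h at 37 degrees C, CellTiter-Glo luminescence was recorded.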

Test [10] can be described thus: qHTS of pediatric cancer cell lines to identify multiple opportunities for drug repurposing: Primary screen for NB1643 cells (AID 1347099).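 Further: plate controls were DMSO neutral control for no effect and bortezomib positive control for full effect; nearly all actives have a fitted effect of over 50% in size.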 The procedure, abridged: as §3
Test [11] is described as follows: qHTS of pediatric cancer cell lines to identify multiple opportunities for drug repurposing: Primary screen for BT-12 cells (AID 1347101). Further: nearly all actives have a fitted effect of over 25% in size. Further: potency means the concentration at half of the fitted maximal effect.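 On activity change, negative = cytotoxic: plate controls were DMSO for no effect and bortezomib positive control for full effect.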 A digest of the protocol:
as §2

Test [12] can be described thus: qHTS of pediatric cancer cell lines to identify multiple opportunities for drug repurposing: Primary screen for Rh18 cells (AID 1347102). Further: on the % scale 0 is the no-effect control and ±100 the full control effect; nearly all actives have a fitted effect of over 65% in size. A digest of the protocol: as §1
Test [13] can be described thus: qHTS of pediatric cancer cell lines to identify multiple opportunities for drug repurposing: Primary screen for RD cells (AID 1347104).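 Further: plate controls were DMSO for no effect and bortezomib for full effect; nearly all actives have a fitted effect of over 55% in size.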 A digest of the protocol:
as §3

The nature of test [14]: qHTS of pediatric cancer cell lines to identify multiple opportunities for drug repurposing: Primary screen for Rh41 cells (AID 1347108).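 Further: series mostly up to about 46 µM; luminescence drop marks cytotoxic hits; nearly all actives have a fitted effect of over 70% in size.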 The procedure, abridged:
as §3

Test [15] can be described thus: qHTS of pediatric cancer cell lines to identify multiple opportunities for drug repurposing: Primary screen for NB-EBc1 cells (AID 1347095).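 Further: plate controls were DMSO neutral control for no effect and bortezomib for full effect.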 A digest of the protocol: as §3
Test [16] can be described thus: qHTS of pediatric cancer cell lines to identify multiple opportunities for drug repurposing: Primary screen for Saos-2 cells (AID 1347097). Further: on the % scale 0 is the no-effect control and ±100 the full control effect; nearly all actives have a fitted effect of over 40% in size. The procedure, abridged:
as §3

Test [17] in a line: qHTS of pediatric cancer cell lines to identify multiple opportunities for drug repurposing: Primary screen for MG 63 (6-TG R) cells (AID 1347105). Further: on the % scale 0 is the no-effect control and ±100 the full control effect; nearly all actives have a fitted effect of over 50% in size. A digest of the protocol:
as §3

Test [18] can be described thus: qHTS of pediatric cancer cell lines to identify multiple opportunities for drug repurposing: Primary screen for SK-N-SH cells (AID 1347098). Further: nearly all actives have a fitted effect of over 65% in size. Further: potency means the concentration at half of the fitted maximal effect.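 On activity change, negative = cytotoxic: DMSO served as neutral control and bortezomib at 2.3 µM as positive control; on the % scale 0 is the no-effect control and ±100 the full control effect.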 The procedure, abridged:
as §2

With `CNC(=O)N1N=C(c2ccc(N)cc2)c2cc3c(cc2CC1C)OCO3` (centres undefined), the Potency result in test [1], in test [3], in test [6] and in test [7] was “inactive” throughout. In addition, the Potency in test [2] is 9.35 µM (active); in test [4] it was 5.9 µM (active); in test [5], 3.85 µM (active).

Take `Cn1cc(C2=C(c3cn(C4CCN(Cc5ccccn5)CC4)c4ccccc34)C(=O)NC2=O)c2ccccc21`: the Potency in test [8] was 3.72 µM (active). Besides, the Potency entry in test [9], in test [3], in test [10], in [11], in test [12] and in [13] was “inactive” throughout. Further, the Potency entry in [6], in test [7] and in [14] was “inactive” each time.

As to `Cc1ncc(CNC(=O)N(CCCl)N=O)c(N)n1`, the Potency entry in [1], in test [9], in test [15], in [3], in [16] and in test [10] was “inactive” each time. Further, the Potency result in [4], in test [11], in [12], in test [5], in test [13] and in test [17] was “inactive” each time. The Potency entry in [6], in [7] and in [14] was “inactive” in each case.

For `Oc1cccc2cccnc12`, the Potency result in [1], in test [9], in test [12], in [17] and in test [7] was “inactive” in each case.

Consider `COc1ccccc1N1CCNCC1`, for which the Potency entry in test [1], in [8], in [9], in test [15], in test [3] and in test [18] was “inactive” throughout. Also, the Potency entry in [10], in [4], in test [11], in test [12], in test [5] and in [13] was “inactive” throughout. Further, the Potency entry in test [17], in test [6] and in test [7] was “inactive” each time.

For `N#CC(C#N)=Cc1ccc(O)c(O)c1`, the Potency result in test [1], in test [3], in [16], in test [18], in test [10] and in test [12] was “inactive” in each case. Besides, the Potency result in [13], in test [17], in test [6], in test [7] and in test [14] was “inactive” throughout. For the same molecule, the Potency in test [2] was 13.3 µM (active).

`Cc1cc(SCc2sc(-c3ccc(C(F)(F)F)c(F)c3)nc2C)ccc1OCC(=O)O`: the Potency result in [8], in test [3], in test [10], in test [4], in [11] and in [12] was “inactive” in each case. Also, the Potency result in [13], in test [17], in test [6], in test [7] and in test [14] was “inactive” in each case.

With `NCC(CC(=O)O)c1ccc(Cl)cc1` (centres undefined), the activity change, negative = cytotoxic in test [1] is -1.55% [at 0.597 µM]; in test [8], -10.9% [at 0.597 µM]; in test [9] it was -2.84% [at 0.745 µM]; in test [15], -3.28% [at 0.597 µM]; in [3], -3.85% [at 0.597 µM]; in [10] it was -5.29% [at 0.597 µM]. Further, the activity change, negative = cytotoxic is -9.23% [at 0.597 µM] in test [4]; 1.13% [at 0.745 µM] in [11]; -2.74% [at 0.597 µM] in test [12]; -11.1% [at 0.73 µM] in test [5]; 1.05% [at 0.597 µM] in [13]; -15.2% [at 0.597 µM] in test [17]. Also, the activity change, negative = cytotoxic in test [6] is 6.77% [at 0.597 µM]; in [7] it was -0.257% [at 0.597 µM].

Turning to `O=c1[nH]c2ccccc2n1C1CCN(CCCC(c2ccc(F)cc2)c2ccc(F)cc2)CC1`, the Potency in [2] is 16.8 µM (active); in [18], 27.3 µM (active); in test [11], 15.5 µM (active); in test [5], 17.4 µM (active). For the same molecule, the Potency entry in test [3], in test [6] and in [7] was “inactive” throughout.

As to `C[C@]12C/C(=C/O)C(=O)C[C@@H]1CC[C@@H]1[C@@H]2CC[C@@]2(C)[C@H]1CC[C@]2(C)O`, the Potency in test [2] was 23.7 µM (active). The Potency entry in test [3], in test [12], in test [13], in test [17], in test [6] and in [7] was “inactive” each time. The Potency entry in test [14] was “inactive”.
